# An excerpt weighted towards active compounds, which were near 10% of everything screened.
# PNC inhibitor: blocks assembly of the perinucleolar compartment | 3.1% of 140,000 active | PC3M PTB-GFP, PNC prevalence imaging, 16 h; hits give low values | activity change (PNC), negative = inhibition, % at 10 µM;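 active = readout at or below -70, meaning at least 70% loss of cells showing the perinucleolar compartment, a nuclear body marking cancer cells; inconclusive = readout between -30 and a set limit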;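 note: plate controls were DMSO wells for no effect and camptothecin positive control wells for full effect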
#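 Compounds are pinned in duplicate onto adhered PC3M cells stably expressing GFP-tagged PTB and incubated 16 h at 37 C. Cells are then fixed, nuclei stained with Hoechst, and PNC-positive cells counted.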
# Luc counter: blocks Kinase-Glo luciferase, a counter-screen artifact | Q27757 | Kinase-Glo luciferase, ATP luminescence, 8 min | Potency, µM (series often up to 38.3 µM), inactives show top-dose activity change, negative = inhibition, usual class: inhibitors | 0.28% of 200,000 active; active = well fitted inhibition curve with a large enough effect; inconclusive = small, poorly fitted or top-dose-only effect; note: potency is the fitted concentration of half-maximal effect; nearly all actives have a fitted effect of over 60% in size
#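 Compound is pinned into ATP-containing buffer (10 uM ATP, imidazole pH 7.2, 7 mM MgCl2). Kinase-Glo luciferase reagent is then added. Light output is recorded following an 8-min room-temperature incubation.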
# HPGD inh: blocks human HPGD enzyme activity. P15428. purified HPGD, NADH fluorescence kinetic, PGE2 substrate. Potency, µM, without a hit: top-dose activity change, negative = inhibition, most hits filed as inhibitors. 4.3% of 150,000 active; note: potency is the fitted concentration of half-maximal effect
# Target sequence (P15428 whole entry, looked up): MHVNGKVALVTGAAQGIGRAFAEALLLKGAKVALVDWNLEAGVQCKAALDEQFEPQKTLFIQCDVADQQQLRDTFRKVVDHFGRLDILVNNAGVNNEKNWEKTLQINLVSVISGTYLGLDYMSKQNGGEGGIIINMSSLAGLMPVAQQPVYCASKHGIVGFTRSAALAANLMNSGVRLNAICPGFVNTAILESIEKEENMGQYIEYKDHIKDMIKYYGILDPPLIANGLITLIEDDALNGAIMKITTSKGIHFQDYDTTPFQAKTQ
#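 20 nM HPGD preincubated 15 min at room temperature with compound in 50 mM Tris-HCl pH 8, 0.01% Tween 20. Started with 1 mM NAD+ and 30 uM prostaglandin E2; NADH fluorescence (360/450 nm) read 5 times over 30-s intervals, last minus first.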
# IMPase cell inh: cell-permeable inhibitors of inositol monophosphatase (IMPase). AID 901. P97697. CHO-M1 cells, IP1 accumulation, HTRF TR-FRET ratio. inhibition (IP1 accumulation), % at 46.1 µM. 120,000 tested, under 10 active; active = well fitted curve in the direction sought with a large enough effect in the signal ratio, not every such curve was filed as active; inconclusive = small, poorly fitted or top-dose-only effect, or a change in a side signal; inactive = no such curve, though single readings can be large or run the other way; the % refers to the signal ratio;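 note: cells stimulated with carbachol in lithium chloride buffer; plate controls were DMSO basal wells for no effect and reference inhibitor wells for full effect; higher means more IMPase inhibition seen as more IP1 and lower FRET ratio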
# Target sequence (P97697 whole entry, looked up): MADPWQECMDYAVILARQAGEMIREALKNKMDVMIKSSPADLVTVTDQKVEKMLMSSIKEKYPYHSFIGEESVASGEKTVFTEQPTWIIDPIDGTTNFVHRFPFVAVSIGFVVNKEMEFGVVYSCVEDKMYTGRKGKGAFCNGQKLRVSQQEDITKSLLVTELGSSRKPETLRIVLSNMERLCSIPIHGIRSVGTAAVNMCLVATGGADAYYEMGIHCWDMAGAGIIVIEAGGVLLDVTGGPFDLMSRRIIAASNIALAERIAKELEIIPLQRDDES
#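 Elevated IP1 in lysates lowers TR-FRET signal (665/620 ratio and 620 channel reported). Cells were CHO-M1, given carbachol (50 uM as added) plus 50mM LiCl, pH 7.4, 30 min, 37C; compounds titrated up to 46 uM; AC50 by Hill equation.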
# LMNA splice mod: changes lamin A minigene splicing in HeLa cells. 0.01% of 200,000 active. HeLa LMNA splicing GFP/RFP minigene ratio, 48 h. Potency, µM (doses to about 46.1 µM), inactives show at the highest dose ratio change, negative = inhibition, most hits filed as inhibitors; active = well fitted inhibition curve with a large enough effect in the signal ratio, with a control signal flat, not every such curve was filed as active; inconclusive = small, poorly fitted or top-dose-only effect, or effect the other way, or a change in a side signal; the % refers to the signal ratio; note: potency is the fitted concentration of half-maximal effect
#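 S3 HeLa stable clones carrying a lamin A-EGFP splicing minigene plus DsRed2 were seeded at 600 cells/well in Opti-MEM with 2% FBS, pin-dosed and incubated 48 h at 37°C. Acumen cytometry (488 nm) gave the GFP/RFP total-intensity ratio.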
# ALDH1A1 inh: blocks purified human ALDH1A1 activity | P00352 | Purified ALDH1A1, NADH fluorescence, propionaldehyde substrate | Potency, µM (series often up to 75.3 µM), inactives show at the highest dose activity, negative = inhibition, usual class: inhibitors | 7.3% of 220,000 active | AID 1030;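 note: potency is the fitted concentration of half-maximal effect; plate controls were no enzyme wells and a reference inhibitor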
# Starred values were filed as active, the others as inactive; ? = inconclusive; . = no result shown; [ ] = remark or other dose. Unless noted, calls come from the whole dose curve; as a rule, active = well fitted inhibition curve with a large enough effect (not every such curve was filed as active); inconclusive = small, poorly fitted or top-dose-only effect, or another doubt; inactive = no such curve, though single readings can be large or run the other way. Unless noted, % is set by controls: 0 for no effect and ±100 for the full control effect.
SMILES,PNC inhibitor,Luc counter,HPGD inh,IMPase cell inh,LMNA splice mod,ALDH1A1 inh
COc1ccc(C)cc1Nc1cc(C)nc2ncnn12,?,-1.0%,5.01µM*,.,7.3%,0.7%
CS(=O)(=O)Nc1cccc(-c2nccc(-n3ccnc3)n2)c1,.,-0.6%,17.8µM*,.,9.7%,-5.2%
Brc1ccccc1-n1nnc(-c2cccnc2)n1,.,.,.,.,.,6.6%
C/C=C/Cn1c(SCc2ccccc2)nc2c1c(=O)[nH]c(=O)n2C,-4.2,6.0%,20µM*,-0.5,10.3%,14.1µM*
Cn1c(SCC(=O)Nc2ccc3nc(SCC(=O)NC4CC4)sc3c2)nnc1-c1ccccc1,?,2.2%,3.55µM*,2.2,-12.3%,10µM*
Cc1c(C(=O)Nc2ccc(C(C)C)cc2)sc2nc[nH]c(=O)c12,.,.,.,.,-11.3%[46 µM],.
N#Cc1ccc(NC(=O)COCc2cc(-c3ccc4c(c3)OCO4)on2)cc1,.,.,.,.,-0.8%[46 µM],.
CCCCn1c(CN2CCN(c3cccc(Cl)c3)CC2)nc2c1c(=O)n(C)c(=O)n2C,-12.3,-1.2%,-20.5%,13.4,?,15.8µM*
CCCc1cc(O)c2c(C)cc(=O)oc2c1,440.0,1.9%,-14.9%,-11.1,-17.7%,15.8µM*
O=S(=O)(Nc1nccs1)c1ccc(NS(=O)(=O)c2cccs2)cc1,?,6.3%,-9.0%,2.6,-1.6%,17.8µM*
CN(c1ccc(OCC(=O)OCC(=O)Nc2ccccc2)cc1)S(=O)(=O)c1ccc(F)cc1,?,3.0%,-5.3%,.,-4.0%,1.8%
CCc1c(C)[nH]c2nc3ccccc3n2c1=O,4.5,-2.9%,?,4.4,7.3%,?
c1coc(-c2nn3c(-c4ccco4)nnc3s2)c1,13.4,-1.3%,-26.0%,-0.6,-0.8%,20µM*
COc1cc(C2NC(=O)NC(c3ccccc3)=C2C(C)=O)ccc1OCC(=O)O (centres undefined),57.0,5.0%,1.1%,-8.4,0.8%,5.2%
CCCCCCn1c(SCC(=O)OC)nc2c1c(=O)[nH]c(=O)n2C,-9.9,-0.2%,7.94µM*,6.5,-2.5%,3.55µM*
O=C(c1cc2nc(C3CC3)cc(C(F)F)n2n1)N1CCOCC1,?,1.1%,31.6µM*,-4.8,5.5%,?
Cc1ccccc1S(=O)(=O)Cc1ccc(C(=O)NCc2cccnc2)o1,1.2,1.0%,-7.7%,1.2,-13.9%,14.1µM*
Cc1cc(OCC(=O)Nc2sc3c(c2C(N)=O)CCCC3)ccc1C(C)C,.,.,.,-9.0,.,.
COc1cc(OC)c(NC(=O)CN2CCCN(Cc3ccccc3C)S2(=O)=O)cc1Cl,.,.,.,.,-2.7%[46 µM],.
CC(Nc1ccccc1)c1cc(Cl)ccc1O (centres undefined),?,-1.9%,-27.3%,?,-12.2%,7.8%
O=C(CSc1cc([N+](=O)[O-])cc(S(=O)(=O)Cc2ccccc2)c1)NC1CC1,?,-2.5%,22.4µM*,.,6.6%,25.1µM*
O=C(Cc1cccs1)Nc1nnc(Cc2ccccc2)s1,19.2,1.8%,-27.8%,-8.5,1.6%,?
CCn1c(SCc2cccc(Br)c2)nnc1-c1nonc1NC(C)=O,.,.,.,.,-4.3%[46 µM],.
COc1cc2c(cc1NC(=O)COC(=O)Cn1cnc3ccccc31)oc1ccccc12,?,0.6%,?,5.2,?,11.2µM*
CCOC(=O)c1c(-c2cccc([N+](=O)[O-])c2)csc1NC(=O)CCCOc1ccccc1,6.6,.,.,7.8,-8.7%,?
SMILES,PNC inhibitor,Luc counter,HPGD inh,IMPase cell inh,LMNA splice mod,ALDH1A1 inh
CSc1nnc2c3ccccc3n(CCc3ccccc3)c2n1,-118.5*,0.3%,-28.2%,-10.5,?,8.91µM*
CCC(C)NC(=O)c1nn(-c2ccc(C)cc2)c(=O)n(C)c1=O (centres undefined),.,.,.,.,-2.5%[46 µM],.
O=C(Nc1ccc(Cl)cc1)C1CCC(CNS(=O)(=O)c2ccc(Br)s2)CC1 (centres undefined),.,.,.,15.0,.,.
Cc1ccc(S(=O)(=O)N/N=C/c2c(F)cccc2Cl)cc1,-2.1,7.4%,-8.5%,.,-24.3%,28.2µM*
COc1ccc(/C=C2\CCn3c2nc2cc(C(=O)O)ccc2c3=O)cc1O,-96.1*,-0.5%,14.1µM*,?,-1.3%,22.4µM*
CN(/C=C/C(=C\C=[N+](C)c1ccccc1)OCCCS(=O)(=O)[O-])c1ccccc1,.,2.4%,.,.,.,31.6µM*
Cc1nc2ccccc2nc1SCC(=O)c1ccccc1,38.9,-0.3%,-19.2%,?,?,22.4µM*
O=C(c1ccc2c(c1)C(=O)N(Cc1ccco1)C2=O)N1CCOCC1,25.2,-2.7%,-6.3%,-8.6,14.9%,?
Cc1ccc(NC(=O)c2ccc(Cl)cc2[N+](=O)[O-])nc1,.,-0.5%,.,.,-4.1%[46 µM],13.3%
Cc1c(C(=O)NN)sc(-c2ccccc2)c1C#N,.,-2.9%,.,.,.,1.26µM*
S=c1[nH]ccn1-c1cccc(Cl)c1,-8.9,-3.5%,-26.3%,.,-9.1%,-9.1%
CC(C)Cc1nc2oc3c(N4CCN(CCO)CC4)ncnc3c2c2c1CCCC2,?,-1.9%,-11.1%,-1.8,-16.7%,7.94µM*
c1nc(N2CCCCC2)c2[nH]cnc2n1,-119.3*,-0.1%,-11.3%,-3.7,-21.2%,1.5%
O=C(Nc1cccnc1)c1c(F)c(F)c(F)c(F)c1F,-106.5*,0.6%,-6.1%,2.5,4.3%,3.4%
O=C(c1nc2ccccc2s1)N1CCN(c2ccccn2)CC1,-9.2,1.1%,-7.2%,-2.5,-8.7%,?
C=CCNC(=S)N1CCN(c2ccc([N+](=O)[O-])cc2)CC1,20.3,.,.,5.2,?,?
C=CCSc1n[nH]c(-c2ccc(OCCC)cc2)n1,8.2,-2.7%,?,5.9,-1.7%,-4.4%
Cc1ccc(Sc2nnc(Cc3ccccc3)c3ccccc23)cc1,-20.7,2.2%,-29.1%,-8.7[1.84 µM],?,28.2µM*
COc1ccc(/C=C/C(=O)OCCC(C)C)cc1,.,-0.8%[39.9 µM],-18.6%,.,?,-5.2%
O=C(N/N=C/c1ccc(N2CCCCC2)o1)c1ccccc1[N+](=O)[O-],2.8,-8.4%,10µM*,.,-0.6%,?
C[C@@H]1CC[C@H]2[C@H](C)C3[C@H](C[C@H]4[C@@H]5CC=C6C[C@@H](O)CC[C@@]6(C)[C@@H]5C[C@@H](O)[C@]34C)N2C1 (some centres undefined),.,-0.4%[7.66 µM],-2.2%,.,.,8.0%[13.5 µM]

# Source: PubChem BioAssay (National Center for Advancing Translational Sciences (NCATS))
